# According to the supplement of paper PMC7261846:
# ± gives the uncertainty stated by the source.
# System: Candida albicans SNY425 biofilm
# Assay: biofilm OD600 with compound plus antifungal (OD600 (absorbance)); higher = more biofilm remaining
# [1] = assay detail: disruption of 24-h mature biofilm (compound + antifungal for a second 24 h)
# [2] = assay detail: sustained inhibition (compound + antifungal during 90-min adherence and 24-h growth)
SMILES,biofilm OD600 [1],biofilm OD600 [2]
NC(=O)c1cccc(-c2cccc(OC(=O)NC3CCCCC3)c2)c1 + CC[C@H](C)C[C@H](C)CCCCCCCCC(=O)N[C@H]1C[C@@H](O)[C@@H](NCCN)NC(=O)[C@@H]2[C@@H](O)CCN2C(=O)[C@H]([C@H](O)CCN)NC(=O)[C@H]([C@H](O)[C@@H](O)c2ccc(O)cc2)NC(=O)[C@@H]2C[C@@H](O)CN2C(=O)[C@H]([C@@H](C)O)NC1=O [caspofungin] (first compound 12.5 µM),0.283 ± 0.011,0.171 ± 0.0069
CC(C)CN(C[C@@H](O)[C@H](Cc1ccccc1)NC(=O)O[C@H]1CCOC1)S(=O)(=O)c1ccc(N)cc1 [amprenavir] + CC[C@H](C)C[C@H](C)CCCCCCCCC(=O)N[C@H]1C[C@@H](O)[C@@H](NCCN)NC(=O)[C@@H]2[C@@H](O)CCN2C(=O)[C@H]([C@H](O)CCN)NC(=O)[C@H]([C@H](O)[C@@H](O)c2ccc(O)cc2)NC(=O)[C@@H]2C[C@@H](O)CN2C(=O)[C@H]([C@@H](C)O)NC1=O [caspofungin] (first compound 12.5 µM),0.271 ± 0.014,0.201 ± 0.013
CCN1C(=O)C=CC1=O [N-Ethylmaleimide] + CC[C@H](C)C[C@H](C)CCCCCCCCC(=O)N[C@H]1C[C@@H](O)[C@@H](NCCN)NC(=O)[C@@H]2[C@@H](O)CCN2C(=O)[C@H]([C@H](O)CCN)NC(=O)[C@H]([C@H](O)[C@@H](O)c2ccc(O)cc2)NC(=O)[C@@H]2C[C@@H](O)CN2C(=O)[C@H]([C@@H](C)O)NC1=O [caspofungin] (first compound 4 µM),0.281 ± 0.013,0.17 ± 0.0037
CC(C)C[C@@H](C=O)NC(=O)[C@H](CC(C)C)NC(=O)[C@H](CC(C)C)NC(=O)OCc1ccccc1 + OC(Cn1cncn1)(Cn1cncn1)c1ccc(F)cc1F [fluconazole] (first compound 12.5 µM),0.277 ± 0.0062,0.148 ± 0.0097
O=C(O)CNC(=O)C(CS)Cc1ccccc1 (racemic) [DL-Thiorphan] + C[C@@H]1[C@H](O)[C@@H](C)/C=C/C=C/C=C/C=C/C=C/C=C/C=C/[C@H](O[C@@H]2O[C@H](C)[C@@H](O)[C@H](N)[C@@H]2O)C[C@@H]2O[C@](O)(C[C@@H](O)C[C@@H](O)[C@H](O)CC[C@@H](O)C[C@@H](O)CC(=O)O[C@H]1C)C[C@H](O)[C@H]2C(=O)O [amphotericin B] (first compound 12.5 µM),0.264 ± 0.0083,0.164 ± 0.012
C[C@H](NC(=O)[C@@H]1CCCN1C(=O)[C@@H]1CCCN1C(=O)[C@@H](O)[C@H](N)Cc1ccccc1)C(N)=O [Apstatin] + C[C@@H]1[C@H](O)[C@@H](C)/C=C/C=C/C=C/C=C/C=C/C=C/C=C/[C@H](O[C@@H]2O[C@H](C)[C@@H](O)[C@H](N)[C@@H]2O)C[C@@H]2O[C@](O)(C[C@@H](O)C[C@@H](O)[C@H](O)CC[C@@H](O)C[C@@H](O)CC(=O)O[C@H]1C)C[C@H](O)[C@H]2C(=O)O [amphotericin B] (first compound 12.5 µM),0.294 ± 0.0093,0.193 ± 0.0078
CCCC[C@@H](C=O)NC(=O)OC(C)(C)C + OC(Cn1cncn1)(Cn1cncn1)c1ccc(F)cc1F [fluconazole] (first compound 12.5 µM),0.243 ± 0.0054,0.117 ± 0.0068
CCCCCCCCCC(=O)N[C@@H](CCCN=C(N)N)C(=O)N[C@H](C(=O)N[C@@H](CCCCN)C(=O)N[C@@H](CCCN=C(N)N)C(=O)CCl)C(C)C + OC(Cn1cncn1)(Cn1cncn1)c1ccc(F)cc1F [fluconazole] (first compound 4 µM),0.267 ± 0.0072,0.108 ± 0.005
CC(C)C[C@H](NC(=O)[C@H]1O[C@@H]1C(=O)O)C(=O)NCCCCN=C(N)N + OC(Cn1cncn1)(Cn1cncn1)c1ccc(F)cc1F [fluconazole] (first compound 12.5 µM),0.255 ± 0.012,0.149 ± 0.0057
CCC(C)[C@H](NS(=O)(=O)c1cccc2ccccc12)C(=O)N[C@H](C=O)Cc1c[nH]c2ccccc12 (stereo not given in full) + CC[C@H](C)C[C@H](C)CCCCCCCCC(=O)N[C@H]1C[C@@H](O)[C@@H](NCCN)NC(=O)[C@@H]2[C@@H](O)CCN2C(=O)[C@H]([C@H](O)CCN)NC(=O)[C@H]([C@H](O)[C@@H](O)c2ccc(O)cc2)NC(=O)[C@@H]2C[C@@H](O)CN2C(=O)[C@H]([C@@H](C)O)NC1=O [caspofungin] (first compound 12.5 µM),0.253 ± 0.01,0.18 ± 0.0089
